# Results from PubChem BioAssay (Tox21).
# Inconclusive results are not listed. A call without a number means that no potency is given here. Unmarked numbers belong to inactive results. The source made the active and inactive calls. Calls follow the shape of the dose curve; as a rule, active = well fitted activation curve with a large enough effect in the repeat runs; inconclusive = weak or mixed curves; inactive = no such curve, though single readings can be large or run the other way.
# Molecular target: Nuclear receptor subfamily 1 group I member 2 (Homo sapiens) (UniProt O75469)
# Assay: Human pregnane X receptor (PXR) small molecule agonists, qHTS assay (AID 1346982); also: nearly all actives have a fitted effect of over 35% in size
# Conditions: PXR-Luc HepG2, CYP3A4 luciferase reporter, 24 h; series mostly up to 92.4 µM
# Source text: National Center for Advancing Translational Sciences [NCATS]
# NIH Chemical Genomics Center [NCGC]
# U.S. Environmental Protection Agency [EPA]
# National Institutes of Environmental Health Sciences [NIEHS]
# National Toxicology Program [NTP]
# The human pregnane X receptor (hPXR) regulates the expression of several drug metabolizing enzymes and induction of these proteins is a major mechanism for developing drug resistance in cancer. One such key enzyme catalyzing the drug metabolism is cytochrome P450 3A4 (CYP3A4). Changes in CYP3A4 expression affect drug metabolism, thereby reducing the therapeutic efficacy and altering toxicological response to a drug and which finally causes adverse drug interaction. To screen Tox21 libraries for compounds that activate hPXR-mediated CYP3A4 gene expression, PXR-Luc HepG2 cells were used.
# PXR-Luc HepG2 cells were dispensed at 2,000 per well in 5uL of assay medium containing 5% charcoal-stripped FBS into white solid bottom 1536-well plates (Corning Life Sciences, Corning, NY) using a Multidrop Combi (Thermo Scientific, Waltham, MA) dispenser. The assay plates were incubated at 37 C and 5% CO2 for 5hr, and then 23nL of compounds dissolved in DMSO and positive control were transferred using a Pintool station (Wako, San Diego, CA). The assay plates were incubated at 37C and 5% CO2 for 24hr. For luciferase read, 4uL of ONE-Glo reagent (Promega Corporation, Madison, WI) was added to each well of the assay plates using Flying Reagent Dispenser (FRD, Aurora Discovery, San Diego, CA) and incubated the assay plates at room temperature for 30min. The luminescence signal was quantified using a ViewLux plate reader (Perkin Elmer, Shelton, CT).
# Potency is read from the fitted curve at half-maximal effect.
# Nuclear receptor subfamily 1 group I member 2 (Homo sapiens), sequence (O75469 whole entry, looked up): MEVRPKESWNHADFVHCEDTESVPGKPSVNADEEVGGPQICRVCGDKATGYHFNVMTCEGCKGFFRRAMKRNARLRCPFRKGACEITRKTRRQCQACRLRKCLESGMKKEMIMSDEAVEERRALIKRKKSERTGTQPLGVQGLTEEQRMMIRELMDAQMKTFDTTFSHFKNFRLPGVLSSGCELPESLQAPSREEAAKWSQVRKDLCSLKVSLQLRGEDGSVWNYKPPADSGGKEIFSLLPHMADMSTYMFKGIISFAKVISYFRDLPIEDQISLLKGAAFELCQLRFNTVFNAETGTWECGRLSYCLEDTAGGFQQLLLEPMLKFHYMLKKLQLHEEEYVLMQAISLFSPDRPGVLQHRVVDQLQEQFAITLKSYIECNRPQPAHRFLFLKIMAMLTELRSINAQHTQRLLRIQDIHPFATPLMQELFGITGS
SMILES,Potency,activation
O=C(CCS)OCC(COC(=O)CCS)(COC(=O)CCS)COC(=O)CCS,inactive,
Cc1ccc(N(CCO)CCO)cc1,inactive,
COC(OC)OC,inactive,
Nc1nc(-c2ccc([N+](=O)[O-])cc2)cs1,9.79 µM (active),
O=C1c2ccccc2C(=O)c2c(O)ccc(O)c21,4.86 µM (active),
CC(=O)OC(C)C[N+](C)(C)C (stereo not given),inactive,
c1ccc2sc(SSc3nc4ccccc4s3)nc2c1,,0% [at 19 µM]
CC(CN(CCN(CC(C)OCCO)CC(C)OCCO)CC(C)OCCO)OCCO (stereo not given),3.31 µM (active),
CCCCCCC(CO)CCCC (stereo not given),inactive,
Cc1ccc(S(=O)(=O)NC(=O)NC2CCCCC2)cc1,inactive,
O=C1NC(=O)c2cccc3cccc1c23,12.2 µM (active),
O=S(=O)(Cl)c1c(Cl)cccc1Cl,inactive,
CCSC(=O)N(CC)CC,inactive,
CC1=CC[C@@]23C[C@@H]1C(C)(C)[C@@H]2CC[C@H]3C,inactive,
CCC(CO)(CO)[N+](=O)[O-],inactive,
CC(C)(C)C(O)/C=C/c1ccc2c(c1)OCO2 (stereo not given),29.8 µM (active),
O=C(c1ccccc1)C1CCC1,inactive,
C[C@@H]1C[C@H]2[C@@H]3CCC4=CC(=O)C=C[C@]4(C)[C@@]3(F)[C@@H](O)C[C@]2(C)[C@@]1(O)C(=O)COP(=O)(O)O,inactive,
CC(C)CC(O)CC(C)C,inactive,
CCCCCCCC(=O)OCCCCCC,inactive,

SMILES,Potency,activation
CNS(=O)(=O)c1cc(C(=O)N2CCC(CCN3C4CCC3CC(n3c(C)nc5ccccc53)C4)(c3cccc(F)c3)CC2)c(Cl)cc1F (stereo not given),inactive,
CC(=O)C(C)=O,inactive,
CCN(CC)CCNC(=O)c1cc(Cl)c(N)cc1OC,inactive,
CC(C)C1CCC(C(=O)N[C@H](Cc2ccccc2)C(=O)O)CC1 (stereo not given in full),inactive,
CCCCCCCC(=O)Oc1c(Br)cc(C#N)cc1Br,inactive,
COc1cc(NCc2ccc3nc(N)nc(N)c3c2C)cc(OC)c1OC,inactive,
CC(=O)NNC(C)=O,inactive,
CC1CCc2nccnc21 (stereo not given),inactive,
COc1cc(S(=O)(=O)Nc2ccccc2)c(OC)cc1N,27.3 µM (active),
CCOC(=O)c1ccc(NC(=O)CN2CCCCC2)cc1,23.7 µM (active),
CCCCCCCCCCCCCCN(C)C,,8.78% [at 19 µM]
BrC(Br)C(Br)Br,inactive,
O=C1[C@@H]2[C@H]3CC[C@H](C3)[C@@H]2C(=O)N1CCCCN1CCN(c2ncccn2)CC1,inactive,
NC(=O)c1ccccc1[N+](=O)[O-],inactive,
COc1ccc(C2C(=O)c3ccccc3C2=O)cc1,inactive,
CC(C)c1ccc(C#N)cc1,inactive,
Cc1c(C2(c3cc(Br)c(O)c(Br)c3C)OS(=O)(=O)c3ccccc32)cc(Br)c(O)c1Br,inactive,
O=C1OC[C@H](Cc2cccc(O)c2)[C@H]1Cc1cccc(O)c1,inactive,
COc1cc(NS(=O)(=O)c2ccc(N)cc2)nc(C)n1,inactive,
C=CC(=O)O,inactive,
